# From PubChem BioAssay AID1852 (Sanford-Burnham Center for Chemical Genomics, 2009)
# The campaign covered roughly 2,500 compounds. About 1,100 (44%) were called active. The set was probably picked from earlier hits. The list shows a part of the results. Unmarked numbers belong to inactive results.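 How the source made its calls: active means inhibition above 50% at 4 µM in the single-point screen; inactive means inhibition of 50% or less.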
# Experiment: blockers of TNF-a NF-kB luciferase induction – cell-based, HEK293T NF-kB-Luc, luminescence, selectivity assay for NOD1/NOD2 signaling inhibitor project, primary screen (AID 1852)
# Conditions: TNF-a induced, 14 h, at 4 µM, hits give high values
row,SMILES,inhibition
1,O=C(CSc1nnc2c(n1)[nH]c1ccccc12)NC1CCCCC1,47%
2,Cc1cc(C)nc(Sc2ccc([N+](=O)[O-])cc2[N+](=O)[O-])n1,-34.5%
3,Oc1cccc(/C=N/Nc2ccc(Cl)nn2)c1O,-18%
4,COc1cc(CNc2ccc3[nH]c(=O)[nH]c3c2)cc(Br)c1OCc1ccc(F)cc1,47.6%
5,O=C(c1ccc2c(c1)N(Cc1ccccc1)C(=O)c1ccccc1S2)N1CCCC1,34.7%
6,COc1ccc(CCNC(=O)c2cc(=O)c3cc(C)ccc3o2)cc1OC,19.4%
7,CCc1ccc(C(=O)OCC(=O)c2c(N)n(CC(C)C)c(=O)n(C)c2=O)cc1,23.2%
8,COc1ccc(NS(=O)(=O)c2ccc3ccccc3c2)c2ncccc12,27.9%
9,COCCC1CCCCN1C(=O)c1cc(COc2ccc(-n3cncn3)cc2)on1 (stereo not given),15.4%
10,Cc1c(CCC(=O)O)c(=O)oc2cc(OCc3ccccc3Br)ccc12,75.3% (active)
11,Cc1csc2ncnc(N3CCN(C(=S)Nc4ccc(C(F)(F)F)cc4)CC3)c12,66.1% (active)
12,Cc1nc([N+](=O)[O-])c(Sc2nc3ccccc3[nH]2)n1Cc1ccccc1,36.1%
13,C/C=C/Cn1c(SCc2ccc(C)cc2)nc2c1c(=O)[nH]c(=O)n2C,18.9%
14,CCN(CC)S(=O)(=O)c1cccc(C(=O)c2c(C)cc3ccccn23)c1,27.9%
15,Cc1ccc(Nc2nnc(-c3ccncc3)s2)c(Br)c1,48%
16,COc1cccc(/C=C/C(=O)c2ccc(NS(=O)(=O)c3ccc(C)cc3)cc2)c1,4.1%
17,CC1C/C(=C\c2cccnc2)C(=O)/C(=C/c2cccnc2)C1 (stereo not given),109% (active)
18,Cc1ccccc1NC(=O)/C=C/c1ccc([N+](=O)[O-])s1,104% (active)
19,O=C(CCCc1nc(-c2ccc(Cl)cc2)no1)NC1CCCC1,55.5% (active)
20,COc1ccc(/C=C2\Sc3ccc(C(=O)N4CCN(Cc5ccccc5)CC4)cc3N(C)C2=O)cc1OC,59.1% (active)

row,SMILES,inhibition
1,CCOc1ccccc1NC(=O)CSc1nnc(Cc2cccn2C)n1-c1ccc(F)cc1,56.8% (active)
2,O=C(Nc1nc2ccc([N+](=O)[O-])cc2s1)c1ccc(S(=O)(=O)N2CCCc3ccccc32)cc1,68.8% (active)
3,COc1ccc2[nH]cc(C(=O)CCl)c2c1,102% (active)
4,O=C1ON=C(c2ccc(Cl)cc2)/C1=C/c1ccc(O)cc1,29.2%
5,CN(Cc1nccs1)C(=O)c1cc(COc2cccc3cnccc23)on1,66.3% (active)
6,COc1cc(S(=O)(=O)NCc2ccncc2)ccc1Br,45.8%
7,Cn1c(O)c(N=NC(=S)Nc2ccccc2F)c2cc(S(=O)(=O)N3CCOCC3)ccc21,12.5%
8,CCOC(=O)c1cc(C(=O)Nc2ccc(S(=O)(=O)Nc3ccc(OC)cc3)cc2)nn1C,18.6%
9,CCCc1nnc(NC(=O)c2nc(S(=O)(=O)Cc3ccc(C)cc3)ncc2Cl)s1,94.4% (active)
10,Cc1ccc(Cc2c(C)c(C#N)c3[nH]c4ccccc4n3c2=O)cc1,74.6% (active)
11,CC(=O)c1cn(CCOc2cc(C)ccc2C)c2ccccc12,60.4% (active)
12,CC(C)(C)C1CCC2(CC1)C(C#N)=C(SCC(=O)NC1CCCCC1)NC(=O)C2C#N (stereo not given),-10.7%
13,CCN1C/C(=C/c2cccc([N+](=O)[O-])c2)C(=O)/C(=C/c2cccc([N+](=O)[O-])c2)C1,106% (active)
14,O=C(CCCN1C(=O)/C(=C/c2cccs2)SC1=S)Nc1cccc(O)c1,-2.9%
15,O=[N+]([O-])c1ccc(O)c(/C=N/Nc2ccccc2[N+](=O)[O-])c1,69.5% (active)
16,O=C(NCc1cccnc1)/C(=C/c1ccc(-c2ccc(Cl)cc2)o1)S(=O)(=O)c1ccccc1,85.2% (active)
17,Cc1[nH]c(=O)c(C(=O)/C=C/c2ccccc2F)c2c1CCCC2,97.7% (active)
18,O=C1/C(=C\c2cc(Cl)c(O)c(Cl)c2)SC(=S)N1Cc1ccccc1,82.7% (active)
19,O=C(CCl)Nc1c2c(nn1-c1ccccc1)CSC2,-6.5%
20,Cc1cccc(NC(=O)/C=C/c2ccc([N+](=O)[O-])s2)c1,57.7% (active)

row,SMILES,inhibition
1,O=C(CCl)N1N=C(c2ccco2)CC1c1cccs1 (stereo not given),56% (active)
2,COc1ccc(S(=O)(=O)Nc2ccc(OCC(=O)O)cc2)c2ccccc12,-2.2%
3,O=CN1CCN(c2c([N+](=O)[O-])c(=O)oc3ccccc23)CC1,-17%
4,Cn1cccc1Cc1nnc(SCC(=O)Nc2cccc(Cl)c2)n1-c1ccc(F)cc1,11.5%
5,COc1ccc(C)cc1NC(=O)CSc1ccc(-c2ccco2)nn1,-4.4%
6,Cc1ccc(-n2[nH]c3c4c(ccc3c2=O)C(=O)c2ccccc2C4=O)cc1,99.4% (active)
7,Cn1c(-c2ccccc2)c(C(=O)CCl)c2ccccc21,76.3% (active)
8,C[C@@H]1C[C@@H]2O[C@H]2/C=C\C=C\C(=O)Cc2c(Cl)c(O)cc(O)c2C(=O)O1,96.5% (active)
9,CCOC(=O)C1CCN(S(=O)(=O)c2ccc3c(c2)N(C(C)=O)CC(C)S3)CC1 (stereo not given),5.4%
10,Cc1cccc(N2CCN(C(=O)Cc3cn(C)c4ccccc34)CC2)c1C,-31.6%
11,Cc1cc(NC(=O)c2ccc(C)s2)n(-c2nc3ccccc3[nH]2)n1,31.1%
12,O=C(N/N=C/c1cc(Br)c(Br)s1)c1ccncc1,2.7%
13,O=C(COc1cccc2ccccc12)Nc1ccc(Cl)cc1C(=O)O,-62.6%
14,COc1ccc(OC)c(S(=O)(=O)N2CCN(c3ccccc3OC)CC2)c1,5%
15,O=C(CN1CCN(c2cccc(Cl)c2)CC1)Nc1ccc(S(=O)(=O)N2CCOCC2)cc1,23.3%
16,COc1ccccc1[C@@H]1C(c2cccc(C)c2)=NN(c2ccccc2)[C@H]1C(=O)N1CCOC1=O,-11.7%
17,Oc1c(Cl)cc(Cl)cc1/C=C/c1ccc2cccc(O)c2n1,37.4%
18,Nc1nn2c(-c3ccccc3)cc(=O)[nH]c2c1N=Nc1ccc(Br)cc1,78.7% (active)
19,O=[N+]([O-])c1ccc(NC(=S)NCCc2ccc(F)cc2)cc1,18.3%
20,CS(=O)(=O)c1ccc2nc(NC(=O)c3cccc(NS(=O)(=O)c4ccc(F)c(F)c4)c3)sc2c1,-0.8%
